For this test, the target named is Pantothenate synthetase (Mycobacterium tuberculosis (strain ATCC 25618 / H37Rv)) (UniProt P9WIL5). As to the kind of experiment: Recombinant Mtb pantothenate synthetase (PanC) inhibitors, coupled enzyme, confirmatory (AID 375).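 Note: 0% = full reaction with vehicle and 100% = no enzyme background.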 As to conditions: coupled enzyme assay; at 10 µM, hits give high values.

A number with no mark means an inactive call. The rule behind the calls is not given here.

Chain of Pantothenate synthetase (Mycobacterium tuberculosis (strain ATCC 25618 / H37Rv)) (P9WIL5 whole entry, looked up): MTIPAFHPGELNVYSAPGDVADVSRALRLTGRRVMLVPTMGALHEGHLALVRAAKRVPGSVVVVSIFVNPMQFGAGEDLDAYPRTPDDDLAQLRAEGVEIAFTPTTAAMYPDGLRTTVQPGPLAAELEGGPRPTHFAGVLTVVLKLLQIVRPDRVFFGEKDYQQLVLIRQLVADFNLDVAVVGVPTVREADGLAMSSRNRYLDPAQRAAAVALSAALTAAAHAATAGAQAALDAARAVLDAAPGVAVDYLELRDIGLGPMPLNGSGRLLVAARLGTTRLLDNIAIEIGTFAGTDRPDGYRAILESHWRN

As to `CCOC(=O)c1[nH]c2ccccc2c1NC(=O)CCN1CCN(C(=O)OCC)CC1`, the inhibition – broadly, the change of the read-out against control, counted positive when it falls – was 0%. For `CCCn1nc(CC(=O)O)c2ccccc2c1=O` the value was 0%; for `CCSC(SCC)[C@H](O)[C@@H](O)[C@H](O)[C@H](O)CO`, 2%; for `c1ccc(-c2cc(-c3nc(-c4ccccn4)no3)c3ccccc3n2)cc1`, 0%. For `Cc1ccc2cc(CCNC(=O)C(C)C)c(=O)[nH]c2c1C` the value was 3%; for `Cc1ccc(S(=O)(=O)C2(C(=O)NC3CCCC3)CC2)cc1`, 9%; for `O=C(O)CCCC(=O)Nc1ccc(Br)cc1C(=O)O`, 0%.

For the compound `CCC1CCCCN1CCCNC(=O)c1ccc(CS(=O)(=O)Cc2ccccc2F)o1` (configuration not stated), the inhibition was 4%. With `Cc1ccc(C(=O)N2CCN(C(=O)c3ccc(C)c(C)c3)C(C)C2)cc1C` (configuration not stated), the inhibition is 7%. On to `CC(=O)N1C(=O)C2(Nc3ccccc3N2)c2ccccc21`, for which the inhibition is 1%. For `O=C(NCCN1CCCCCC1)c1ccc(N2CCCC2=O)cc1` the value was 1%.

With `Nc1nc(Nc2cccc3ccccc23)nc(C2CCCC2=O)n1` (configuration not stated), the inhibition was 5%. The figure for `COc1ccc(S(=O)(=O)N2CCCC(C(=O)NCc3ccccn3)C2)cc1` (configuration not stated) is 7%; for `COc1ccc(N2CCN(c3ncnc4c3cnn4-c3ccc(C)cc3C)CC2)cc1` it is 8%. For `CCCSc1nc2c(cnn2-c2ccc(C)cc2)c(=O)[nH]1` the value was 0%; for `COC(=O)c1[nH]c2cc(OC)ccc2c1NC(=O)CCN1CCCCC1`, 1%; for `COc1cccc(/C=N/n2c(C)nc3ccccc32)c1OC`, 0%.

For the origin of these results see PubChem BioAssay.
